Rows were chosen to be rich in hits. Some 8.9% of all compounds tested hit in one or more screens of this group.
ALDH1A1 block: ALDH1A1 (human) enzyme inhibition | 220,000 tested, 7.3% active | Purified ALDH1A1, NADH fluorescence, propionaldehyde substrate | AID 1030 | P00352 | Potency, µM (series often up to 75.3 µM), for inactives: at the highest dose activity, negative = inhibition, hits mostly inhibitors; active = well fitted inhibition curve with a large enough effect, not every such curve was filed as active; inconclusive = small, poorly fitted or top-dose-only effect, or another doubt; inactive = no such curve, though single readings can be large or run the other way;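 note: potency is the fitted concentration of half-maximal effect; plate controls were no enzyme wells and a reference inhibitor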
Target sequence (P00352 whole entry, looked up): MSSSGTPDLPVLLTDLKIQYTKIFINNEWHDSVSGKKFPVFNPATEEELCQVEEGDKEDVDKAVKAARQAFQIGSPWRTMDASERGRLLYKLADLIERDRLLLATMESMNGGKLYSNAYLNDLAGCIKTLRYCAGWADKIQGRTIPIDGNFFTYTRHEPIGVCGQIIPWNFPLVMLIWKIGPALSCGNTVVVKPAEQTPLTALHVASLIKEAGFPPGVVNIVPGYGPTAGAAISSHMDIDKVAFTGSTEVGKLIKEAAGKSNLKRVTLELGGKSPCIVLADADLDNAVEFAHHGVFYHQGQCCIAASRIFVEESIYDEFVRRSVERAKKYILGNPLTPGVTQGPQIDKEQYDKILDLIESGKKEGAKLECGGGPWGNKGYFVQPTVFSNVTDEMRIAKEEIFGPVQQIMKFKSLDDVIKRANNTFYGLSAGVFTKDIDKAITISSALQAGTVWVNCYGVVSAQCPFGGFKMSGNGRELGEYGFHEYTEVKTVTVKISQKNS
ALOX12 inhib: blocks human 12-lipoxygenase activity. purified 12-hLO, xylenol orange hydroperoxide absorbance. Potency, µM (titrated, usually from 57.1 µM), without a hit: top-dose activity change, negative = inhibition, usual class: inhibitors. 150,000 tested, 0.12% active; note: potency is the fitted concentration of half-maximal effect; nearly all actives have a fitted effect of over 55% in size
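Purified human 12hLO (150 nM final) was preincubated with compounds for 15 min at room temperature in 25 mM Hepes pH 7.0, 0.01% Triton X-100, then reacted with 40 uM arachidonic acid for 30 min. Hydroperoxide was detected with ferrous iron/xylenol orange.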
IMPase inh: cell-permeable inhibitors of inositol monophosphatase (IMPase). CHO-M1 cells, IP1 accumulation, HTRF TR-FRET ratio. inhibition (IP1 accumulation), % at 46.1 µM. 120,000 tested, under 10 active. AID 901; active = well fitted curve in the direction sought with a large enough effect in the signal ratio, not every such curve was filed as active; inconclusive = small, poorly fitted or top-dose-only effect, or a change in a side signal; inactive = no such curve, though single readings can be large or run the other way; the % refers to the signal ratio;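 note: cells stimulated with carbachol in lithium chloride buffer; plate controls were DMSO basal wells for no effect and reference inhibitor wells for full effect; higher means more IMPase inhibition seen as more IP1 and lower FRET ratio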
Target sequence (P97697 whole entry, looked up): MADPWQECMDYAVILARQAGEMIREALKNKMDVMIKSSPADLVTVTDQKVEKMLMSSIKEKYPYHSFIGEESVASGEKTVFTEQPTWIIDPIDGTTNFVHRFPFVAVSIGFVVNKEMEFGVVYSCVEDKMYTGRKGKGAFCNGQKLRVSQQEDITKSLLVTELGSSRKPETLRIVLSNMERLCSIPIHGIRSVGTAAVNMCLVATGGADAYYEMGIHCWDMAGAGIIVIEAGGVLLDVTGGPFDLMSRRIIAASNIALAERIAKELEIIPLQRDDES
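Elevated IP1 in lysates lowers TR-FRET signal (665/620 ratio and 620 channel reported). Cells were CHO-M1, given carbachol (50 uM as added) plus 50mM LiCl, pH 7.4, 30 min, 37C; compounds titrated up to 46 uM; AC50 by Hill equation.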
HPGD inh: blocks human HPGD enzyme activity | P15428 | Potency, µM, for the others: top-dose activity change, negative = inhibition, hits mostly inhibitors | purified HPGD, NADH fluorescence kinetic, PGE2 substrate | AID 894 | 150,000 tested, 4.3% active; active = well fitted inhibition curve with a large enough effect, not every such curve was filed as active; inconclusive = small, poorly fitted or top-dose-only effect, or another doubt; inactive = no such curve, though single readings can be large or run the other way; note: potency is the fitted concentration of half-maximal effect
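20 nM HPGD preincubated 15 min at room temperature with compound in 50 mM Tris-HCl pH 8, 0.01% Tween 20. Started with 1 mM NAD+ and 30 uM prostaglandin E2; NADH fluorescence (360/450 nm) read 5 times over 30-s intervals, last minus first.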
IMPase Li cell: IMPase inhibition in cells with lithium potentiation. CHO-M1 cells, IP1 TR-FRET (IP-One), carbachol + lithium. Potency, µM (series often up to 59.4 µM), inactives show top-dose activity, negative = IMPase inhibition, most hits filed as inhibitors. 210,000 tested, 0.35% active. AID 1457;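 note: IP1 builds up when IMPase is blocked and the TR-FRET signal falls; potency is the fitted concentration of half-maximal effect; plate controls were basal vehicle for no effect and high inhibitor control for full effect; nearly all actives have a fitted effect of over 50% in size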
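Steps: plate 2000 CHO-M1 cells per well and culture 16–30 h; add compound and lithium; incubate 30 min, 37C; add d2-IP1 tracer and Eu cryptate anti-IP1 antibody in lysis buffer; read after 10 min at room temperature.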
NPSR antag: blocks cAMP signaling of the human neuropeptide S receptor. Q6W5P4. Potency, µM (titrated, usually from 38.3 µM), for inactives: at the top dose activity change, negative = inhibition, most hits filed as inhibitors. 220,000 tested, 1% active. AID 1461. CHO-NPSR cells, cAMP TR-FRET, antagonist mode; note: potency is the fitted concentration of half-maximal effect; nearly all actives have a fitted effect of over 50% in size
Active calls of the source: *; [ ] = remark or other dose. Unless noted, calls come from the whole dose curve; as a rule, active = well fitted curve in the direction sought with a large enough effect; inconclusive = small, poorly fitted or top-dose-only effect, or another doubt; inactive = no such curve, though single readings can be large; an effect the other way counts as inactive or inconclusive. Unless noted, % is set by controls: 0 for no effect and ±100 for the full control effect.

How did Cc1ccc(C(=O)NCc2ccccn2)c(Cl)c1 do in these assays?
ALDH1A1 block: 9.2%; ALOX12 inhib: -4.4%; IMPase inh: -5.3; HPGD inh: 14.1µM*; IMPase Li cell: 9.6%[38.3 µM]; NPSR antag: 9.4%[46.1 µM]

Results for C=C1C(=O)O[C@@H]2[C@@H]1CC/C(C)=C\CC[C@@]1(C)O[C@H]21 ?
ALDH1A1 block: 10µM*; ALOX12 inhib: -1.4%[25.6 µM]; IMPase inh: 4.9[20.6 µM]; HPGD inh: -1.3%; IMPase Li cell: -5.2%

Results for N#CCC(=O)N/N=C/c1coc2ccccc2c1=O ?
NPSR antag: -4.9%

What do the screens show for `S=c1[nH]nc(-c2cccnc2)n1-c1ccccc1`?
ALDH1A1 block: 7.94µM*; ALOX12 inhib: 0.8%; IMPase inh: 6.1; HPGD inh: -27.1%; IMPase Li cell: -3.8%; NPSR antag: 3.3%[46.1 µM]

How did O=c1oc2ccccc2c(NCCO)c1[N+](=O)[O-] do in these assays?
ALDH1A1 block: 5.8%; IMPase Li cell: 0.2%; NPSR antag: 11.2%

What do the screens show for `NC(=S)Nc1cccc(Cl)c1`?
NPSR antag: -10.7%

What do the screens show for `COc1ccc(NC(=O)Cn2cc(S(=O)(=O)N3CCC(C)CC3)c3ccccc3c2=O)cc1Cl`?
IMPase inh: 4.4

How did Cn1c(=O)c2c(SCc3cccnc3)nc(C3CC3)nc2n(C)c1=O do in these assays?
ALDH1A1 block: 0.7%; ALOX12 inhib: 0.4%; IMPase inh: 10.5; HPGD inh: -4.4%; IMPase Li cell: 9.7%[38.3 µM]; NPSR antag: -14.3%[46.1 µM]

What do the screens show for `COc1cccc(C(=O)NCc2ccc3c(c2)cc(C)n3C)c1`?
ALDH1A1 block: inconclusive; IMPase Li cell: -6.6%; NPSR antag: -24.3%

What do the screens show for `COc1cccc(CC(NC(C)=O)C(=O)NC2CCN(c3nnnn3-c3ccccc3)CC2)c1` (centres undefined)?
ALDH1A1 block: 14.1µM*; ALOX12 inhib: 0.7%; IMPase inh: -16.9; HPGD inh: -5.8%; IMPase Li cell: 1.2%[38.3 µM]; NPSR antag: -6.9%[46.1 µM]

How did O=C1OCCC1Sc1ncnc2sc3c(c12)CCC3 (centres undefined) do in these assays?
ALDH1A1 block: -7.0%; ALOX12 inhib: 4.0%; IMPase inh: -14.3; HPGD inh: -19.4%; IMPase Li cell: -3.2%; NPSR antag: 4.0%[46.1 µM]

How did CC(=O)NC1C2CN3CCN(C2)CC1(Cc1ccccc1)C3 (centres undefined) do in these assays?
ALDH1A1 block: 17.4%; ALOX12 inhib: -0.1%; HPGD inh: -9.0%; IMPase Li cell: 1.7%; NPSR antag: 9.9%

How did C=CCN1C(=O)C(Cc2ccc(OC)cc2)S/C1=N/N=C/c1ccco1 (centres undefined) do in these assays?
ALDH1A1 block: 7.08µM*; ALOX12 inhib: -7.1%; IMPase inh: 10.2; HPGD inh: -24.9%; IMPase Li cell: 19.7%; NPSR antag: -6.9%[46.1 µM]

Results for Cc1ccc(S(=O)(=O)Nc2cc(=O)[nH]c3c2CCC3)cc1 ?
ALDH1A1 block: 5.2%[13.5 µM]; ALOX12 inhib: -2.3%[11.4 µM]; HPGD inh: -3.4%; IMPase Li cell: -7.7%; NPSR antag: 4.6%

How did Cc1ccc(C(=O)O)cc1 do in these assays?
ALDH1A1 block: inconclusive; ALOX12 inhib: 0.0%; HPGD inh: -12.1%; IMPase Li cell: 9.0%

Results for Oc1ccc(CNc2ccccc2)c2cccnc12 ?
ALDH1A1 block: 10µM*; ALOX12 inhib: inconclusive; IMPase inh: -7.4; HPGD inh: -3.4%; IMPase Li cell: -7.4%[38.3 µM]; NPSR antag: -9.8%[46.1 µM]

How did CO/N=C(\c1nonc1N)N1CCN(c2ccc([N+](=O)[O-])cc2Cl)CC1 do in these assays?
ALDH1A1 block: inconclusive; ALOX12 inhib: -5.0%; IMPase inh: 7.9; HPGD inh: -22.4%; IMPase Li cell: 20.0%[38.3 µM]; NPSR antag: -17.5%[46.1 µM]

Results for Cn1nccc1C(=O)NCCN1C(=O)OC(C)(C)C1(C)O (centres undefined) ?
ALDH1A1 block: -6.1%; ALOX12 inhib: -2.6%; IMPase inh: 6.3; HPGD inh: 0.1%; IMPase Li cell: 6.3%[38.3 µM]; NPSR antag: -5.4%[46.1 µM]

Results for COc1ccc(N2CCN(C(=O)C3CC(O)CN3S(=O)(=O)c3ccc([N+](=O)[O-])cc3)CC2)cc1 (centres undefined) ?
ALDH1A1 block: 11.1%; ALOX12 inhib: 0.9%; HPGD inh: -1.7%; IMPase Li cell: 1.7%; NPSR antag: 12.2%

How did CCOc1cccc(/C=N/NC(=O)c2cc(-c3cccn3C)n[nH]2)c1O do in these assays?
ALDH1A1 block: 6.6%; IMPase Li cell: 3.9%; NPSR antag: 12.6%

What do the screens show for `Cc1cccc(Nc2nc(-c3ccncc3)cs2)c1`?
ALDH1A1 block: 4.1%; IMPase Li cell: -6.4%; NPSR antag: -23.4%

Results for O=C(CCl)Nc1ccc(N2CCCCCC2)cc1 ?
ALDH1A1 block: 2.24µM*; IMPase Li cell: 10.5%; NPSR antag: -21.5%

What do the screens show for `COc1ccc(S(=O)(=O)N(NC2=NS(=O)(=O)c3ccccc32)C(=O)C(C)C)cc1`?
ALDH1A1 block: 1.6%; IMPase Li cell: -4.4%; NPSR antag: 2.7%

What do the screens show for `CC(=O)c1ccc(NC(=O)C2CC(=O)N(Cc3ccccc3)C2)cc1` (centres undefined)?
ALDH1A1 block: 14.1µM*; ALOX12 inhib: -0.7%; IMPase inh: 0.7; HPGD inh: -8.1%; IMPase Li cell: 19.1%[38.3 µM]; NPSR antag: -15.6%[46.1 µM]

What do the screens show for `CCOC(=O)c1cc(C(=O)OCC)c(=O)[nH]c1C`?
ALDH1A1 block: inconclusive; ALOX12 inhib: -4.2%; HPGD inh: -28.3%; IMPase Li cell: -3.0%; NPSR antag: 5.2%

What do the screens show for `S=c1[nH]nc(CCSCc2ccccc2)n1-c1ccccc1`?
ALDH1A1 block: 35.5µM*; IMPase Li cell: 11.0%; NPSR antag: -14.2%

How did COc1ccc2[nH]c3c(Cl)ncnc3c2c1 do in these assays?
ALDH1A1 block: -1.2%; ALOX12 inhib: -0.8%; IMPase inh: 8.8; NPSR antag: 27.9%[46.1 µM]

Results for O=[N+]([O-])c1ccccc1CNC(Cc1ccccc1)c1ccccc1 (centres undefined) ?
ALDH1A1 block: 12.6µM*; ALOX12 inhib: -6.1%; IMPase inh: -5.0; HPGD inh: -13.9%; IMPase Li cell: 29.3%[38.3 µM]; NPSR antag: -16.7%[46.1 µM]

Screening results as filed in PubChem.
